Bioassay records from PubChem.
HEK293 tox = qHTS of GLP-1 Receptor Inverse Agonists: Cytotox Screen; Potency, µM (doses to about 38.3 µM), for inactives: top-dose activity change, negative = inhibition, actives largely listed as inhibitors; HEK293 cAMP-luciferase reporter cells, luminescence, 24 h; 410,000 tested, 0.13% active; AID 624418, 2012;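 further: loss of luciferase light is scored as toxicity; on the % scale 0 is the no-effect control and ±100 the full control effect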
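To flag toxic compounds, the library was rerun on cells for 24 hr at 37 deg C and 5% CO2. Viability-linked luminescence was captured 12 min after adding luciferase detection reagent.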
Mito fusion yeast = qHTS Assay for Small Molecule Inhibitors of Mitochondrial Division or Activators of Mitochondrial Fusion. AID 485298, 2010. S. cerevisiae fusion-defective mutant growth rescue, CellTiterGlo 48 h. Potency, µM (doses to about 46.1 µM), for the others: at the top dose growth rescue (activation), most hits filed as activators. 320,000 tested, 0.23% active; further: % of control where 0% means no effect; nearly all actives have a fitted effect of over 45% in size
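Compounds are tested for their ability to restore growth of mitochondrial fusion-defective yeast strains at non-permissive 37C in YPEG medium over 48 hours. Viability is quantified by luciferase luminescence.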
GLP-1R inv ag = qHTS of GLP-1 Receptor Inverse Agonists (Inhibition Mode); Glucagon-like peptide 1 receptor (Homo sapiens), P43220; HEK293 GLP-1R CRE-luciferase, luminescence, 24 h; GLP-1R form is constitutively active; Potency, µM (titrated, usually from 38.3 µM), for inactives: at the highest dose activity change, negative = inhibition, most hits filed as inhibitors; 410,000 tested, 1.6% active; AID 624417, 2012; further: on the % scale 0 is the no-effect control and ±100 the full control effect; nearly all actives have a fitted effect of over 55% in size
Target sequence (P43220 whole entry, looked up): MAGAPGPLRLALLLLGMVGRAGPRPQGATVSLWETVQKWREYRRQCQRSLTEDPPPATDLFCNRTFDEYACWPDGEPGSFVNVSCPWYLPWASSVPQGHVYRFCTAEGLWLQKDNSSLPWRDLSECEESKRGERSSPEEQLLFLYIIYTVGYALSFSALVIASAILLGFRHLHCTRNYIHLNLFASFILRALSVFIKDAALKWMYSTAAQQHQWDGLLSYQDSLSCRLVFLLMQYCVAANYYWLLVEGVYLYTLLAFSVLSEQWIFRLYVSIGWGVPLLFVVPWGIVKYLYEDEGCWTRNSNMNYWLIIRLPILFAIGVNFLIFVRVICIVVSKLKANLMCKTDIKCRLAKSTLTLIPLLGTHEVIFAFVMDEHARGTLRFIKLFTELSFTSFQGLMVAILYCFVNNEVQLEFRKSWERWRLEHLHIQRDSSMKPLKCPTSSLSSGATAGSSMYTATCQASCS
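Constitutively active GLP-1R drives a cAMP-responsive luciferase in stably transfected HEK293 cells; test compounds are added after overnight (12 h) attachment and left 24 hr, and signal loss in luminescence marks inhibition.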
GLP1R ag = qHTS of GLP-1 Receptor Agonists. Glucagon-like peptide 1 receptor (Homo sapiens), P43220. HEK293 GLP-1R CRE-luciferase, luminescence, 4-6 h; cells express a hypersensitive GLP-1R form. Potency, µM (series often up to 45.6 µM), for inactives: at the top dose activation, most hits filed as activators. 380,000 tested, 0.007% active. AID 624172, 2012; further: % of control where 0% means no effect
BRCA1 expr act = qHTS Assay to Identify Small Molecule Activators of BRCA1 Expression; Potency, µM (top dose mostly 46.1 µM), for inactives: at the highest dose activation, usual class: activators; AID 624202, 2012; MCF7-BRCA1-FFLuc reporter, luminescence, 48 h; response scale: scaled: vehicle 0%, 10 µM genistein 100%; 380,000 tested, 1.1% active; further: nearly all actives have a fitted effect of over 80% in size
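Activators of BRCA1 expression were detected as increased firefly luciferase luminescence in engineered MCF7 cells after 48 h compound incubation. Signals were scaled to genistein 10 microM as full activation.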
* hit, by the source's call; ? = inconclusive; nt = no result given; ! = a repeat was not active; [ ] = another dose, or the depositor's remark. Compounds with a hit are over-represented: about 2.8% of the library has one in this group of screens. The call rests on the fitted dose curve; in most records, active means well fitted curve in the direction sought with a large enough effect; inconclusive means small, poorly fitted or top-dose-only effect, or another doubt; inactive means no such curve, though single readings can be large; an effect the other way counts as inactive or inconclusive. Potency means the concentration at half of the fitted maximal effect.

SMILES | HEK293 tox | Mito fusion yeast | GLP-1R inv ag | GLP1R ag | BRCA1 expr act
CN(CCOc1ccc(Cl)cc1)C(=O)c1cc(-c2ccco2)nc2ccccc12 | ? | ? | 10µM* | 2% | -59%
CC1CCCN(C(=O)CSc2nnc(-c3cccs3)o2)C1 (configuration not stated) | 9% | -1% | -15% | 12% | 103%
COCCCNC(=O)C(=O)Nc1cc2c3c(c1)CCC(=O)N3CCC2 | 15% | -26% | 42% | 13% | 0%
COc1cc(Cl)ccc1OCc1cc(C(=O)N(C)CCc2cnn(C)c2)no1 | -4% | 1% | 27% | 10% | 7.1µM*
O=C1C=C(c2ccccc2)C(O)(c2ccccc2)C1 (configuration not stated) | 0% | 0% | -10% | 4% | 8%
CCCCC1CCC(CCCC(C)CCC(=O)O)CC1 (configuration not stated) | 2% | nt | 16% | nt | nt
CCCCOC(=O)c1ccc(NC(=O)c2c(Cl)ccc(Cl)c2OC)cc1 | -3% | 16µM* | ? | 1% | -9%
CCCCNCCCOc1cccc(Cl)c1Cl | ? | -4% | 7.9µM* | -1% | -53%
Cc1ccc(OCCCNCCO)c(Br)c1 | ? | 1% | 4µM* | -7% | 30%
O=C(NCc1cccs1)c1cc(-c2ccccc2)nc2ccccc12 | -21% | ? | ? | 0% | -22%
Cc1ccc(S(=O)(=O)N(CC(=O)NCCSCc2ccco2)c2cc(C)ccc2C)cc1 | 2% | nt | 11µM* | 0% | -50%
CCc1ccc(Nc2cnn(-c3nc4ccccc4s3)c(=O)c2Cl)cc1 | 14% | 11µM* | -4% | -7% | -37%
O=C(Nc1nnc(CC2=CCCCC2)s1)c1cccs1 | -3% | 20% | -30% | 6% | 6.3µM*
CCOC(=O)/C(=N\Nc1ccc(Br)cc1)N1CCN(c2ccccc2OC)CC1 | ? | -6% | 2.2µM* | 1% | -29%
O=S(=O)(NCc1c(Cl)cccc1Oc1ccccc1)c1ccccc1 | 24% | 2% | 10µM* | 5% | -25%
CC(C)c1ccc(NC(=S)NN(c2ccccc2)c2ccccc2)cc1 | ? | -5% | 5.6µM* | -1% | 1%
N#Cc1ccccc1NC(=O)c1cc(=O)c2ccccc2o1 | 7% | -1% | -18% | 1% | 8.9µM*
Clc1ccc(C2[C@H]3CN(Cc4ccc(-c5ccccc5)cc4)[C@H](c4ccccc4)C34CC2(c2ccccc2)C4)cn1 (some centres not stated) | 0% | -5% | 1% | -3% | 9%
CCOc1ccc2c(ccc(/C=C/c3cc(C)c4cccnc4c3O)[n+]2C)c1 | 11µM* | nt | ? | -30% | -97%
Cc1cc(C)nc(-n2nc(C)cc2NC(=O)CN2CCc3ccccc3C2)n1 | 5µM* | 7% | ? | 10% | -11%
CCC(=O)CCC(=O)c1ccc2ccccc2c1 | -4%[1.53 µM] | -8% | -12% | 8% | 7.1µM*
COc1ccccc1N1CCN(S(=O)(=O)c2ccc3c(c2)NC(=O)C(C)S3)CC1 (configuration not stated) | -5% | 5% | 10µM* | 5% | -35%
Cc1ccc(C)c(CN2C(=O)c3ccccc3S(=O)c3ccc(C(=O)N4CCN(c5ccccc5F)CC4)cc32)c1 (configuration not stated) | -2% | nt | ? | -1% | 12%
COc1cccc(NC(=O)CCC2CCN(C(=O)c3sccc3C)CC2)c1 | 2% | -5% | -15% | -3% | -25%
CC(C)Cc1nc(N2CCC(C(N)=O)CC2)c2nnn(Cc3ccccc3)c2n1 | -8% | -2% | -1% | 14% | 1%
SMILES | HEK293 tox | Mito fusion yeast | GLP-1R inv ag | GLP1R ag | BRCA1 expr act
Cc1cccc(CNC(=O)c2oc3c(c2C)-c2nn(Cc4cccc(Cl)c4)cc2CC3)c1 | -21% | nt | ? | nt | nt
COc1ccc(N2CCN(C(c3nnnn3CCc3ccccc3)C(C)C)CC2)cc1 (configuration not stated) | -15% | ? | ? | 0% | -12%
O=C(Cn1c(=O)n(Cc2ccc(C(=O)NCc3ccc4c(c3)OCO4)cc2)c(=O)c2ccccc21)Nc1cccc(Cl)c1 | -14% | nt | 0% | 0% | 8%
CCSc1nc2ccccc2n1Cc1ccccc1F | 7% | 1% | ? | 6% | -5%
CCOc1ccc(-c2nc(CSc3nnc(N)s3)cs2)cc1OC | 12% | -1% | 106% | 7% | 38%
CCc1ccc(NC(=O)c2ccccc2Br)cc1 | 7% | 14% | ? | 7% | 3.2µM*
COc1cc(-c2nc3ccc(C)cn3c2NCc2ccccc2)ccc1-c1cccc(Cl)c1 | -3% | nt | 8.9µM* | 5% | 0%
Cc1cc(C)n(-c2ccc(NC(=O)C3CCCCN3C(=O)c3occc3C)cc2)n1 (configuration not stated) | -3% | 1% | 4% | -6% | 0%
C=CCc1cc(Cl)ccc1OCCNCCN1CCOCC1 | 13% | -5% | 10µM* | -2% | -7%
CCCC1=NN(C(=O)C(=O)Nc2ccc(Br)cc2)C(O)(C(F)(F)F)C1 (configuration not stated) | ? | 5% | 7.1µM* | 12% | -13%
O=C(Nc1ccc(F)cc1)Nc1ccc2c(c1)OCO2 | -4% | -5% | -10% | -4% | ?
CCOc1ccc(CN2CCC(n3nccc3NC(=O)CCCc3ccccc3)CC2)cc1 | 5% | -54% | ? | -6% | 2%
COc1cc2ncc(S(=O)(=O)c3ccccc3)c(N3CCCC(C)C3)c2cc1OC (configuration not stated) | ? | 23% | ? | -5% | -68%
COCCCN1CC(=O)N2Cc3[nH]c4ccccc4c3C[C@H]2C1=O | -4% | 8% | 4% | -8% | 12%
CC(C)CC(=O)/C=C/n1c(=S)oc2ccccc21 | ? | 0% | 42% | 7% | -96%
Clc1ccc(C=NN2CCCCCC2)cc1Cl | -12% | nt | -1% | 0% | 8.9µM*
CCc1ccc2c(COC(=O)c3n[nH]c4ccccc34)cc(=O)oc2c1 | -26% | 14% | -25% | -8% | -2%
COC(=O)C1=CN(Cc2ccc(OC)cc2)C=C(C(=O)OC)C1c1cc(OC)c(OC)c(OC)c1 | 248% | 15% | ? | 5µM* | -3%
